From PubChem BioAssay
Only some compounds are listed: those with a hit (about 3.8% of all), similar ones and a draw of the others.
Beta cell apopt = inhibitors of cytokine-induced beta cell apoptosis, primary screen, luminescence; INS-1E cytokine-induced death, ATP luminescence, 48 h; percent of positive-control rescue, neutral wells zero; AID 435005, 2010; actives 0.8% (n = 300,000); protection from apoptosis, % (test concentration not listed);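 active = Every replicate reaches about 75%, or at least half do and their mean reaches it too, limit read from the data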;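 also: 0% = cytokine-treated negative control wells and 100% = positive control rescue; higher means more ATP so stronger rescue from cytokine killing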
NTR1 agonist = agonists of human NTR1, primary screen, imaging, U2OS cells, beta-arrestin-GFP, high content | activation, % at 20 µM | NTR1-U2OS beta-arrestin-GFP spot imaging, agonist mode | actives 0.17% (n = 330,000) | Neurotensin receptor type 1 (Homo sapiens), P30989 | AID 493036, 2011;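 active = activation at or above 40% of the spot to cytoplasm intensity ratio, with at least 20 cells analyzed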;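 also: 0% = DMSO without peptide and 100% = 100 nM NTR1 peptide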
Mdm2 MdmX PPI = inhibitors of human Mdm2-MdmX association, primary screen, cell-based, luminescence, split luciferase, SaOS-2, uHTS | inhibition, % at 8 µM | actives 3% (n = 330,000) | SaOS-2 split-luciferase Mdm2/MdmX complementation | Protein Mdm4 (Homo sapiens) + E3 ubiquitin-protein ligase Mdm2 (Homo sapiens), …;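 active = inhibition of at least 50% at 8 µM in the primary screen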
697 NFkB inh = inhibitors of PMA/ionomycin-induced NF-kB reporter, 697 cells, primary screen, B-cell NF-kB inhibitor project, cell-based, luminescence, uHTS. inhibition, % at 4 µM. actives 0.33% (n = 330,000). 697 B-cell NF-kB luciferase reporter, 16 h. AID 435022, 2010; in the data active = inhibition above about 35%
A1 inh = caspase 3/7 activation in MEF A1-2A-BIM cells, primary screen, A1 inhibitor project, cell-based, luminescence, HTS; Caspase-Glo 3/7 luminescence, 3 h; percent of clofoctol response, vehicle zero; caspase activation, % (no concentration beside the values); actives 0.066% (n = 330,000);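 active = over half of replicate activation scores above 10%, or exactly half above 10 with the replicate mean above 10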
Jurkat NFkB inh = inhibitors of induced NF-kB luciferase reporter, primary screen, TCR NF-kB activation inhibitor project, cell-based, luminescence, uHTS; Jurkat, PMA/ionomycin-induced NF-kB luciferase reporter; AID 435003, 2010; actives 0.53% (n = 330,000); inhibition, % at 4 µM; in the data active = inhibition above about 50%
Mdm2 MdmX conf = Mdm2-MdmX complex disruptors, retested hits, confirmation, luminescence, single concentration; AID 489028, 2010; Mdm2-MdmX binding, luminescent assay; shares compounds with Mdm2 MdmX PPI; actives 55% (n = 10,000); inhibition, % at 8 µM; in the data active = inhibition above about 40%
FLuc counter = full-length luciferase signal inhibition, confirmation, counter-screen for Mdm2/MdmX interaction inhibitor project, cell-based, single concentration, SaOS-2; actives 77% (n = 6,200); SaOS-2 full-length luciferase counterscreen, luminescence; shares compounds with Mdm2 MdmX PPI; inhibition, % at 8 µM;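 active = mean inhibition at 8 µM reaching about 37%, which flags the compound as non-specific, limit read from the data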;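 also: p53-null SaOS-2 cells with luciferase driven by a doxycycline-inducible promoter; compound on cells about two nights before reading with doxycycline added after day one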
The depositor's hits bear a star.

`Cc1ccc(NC(=O)C2CCN(S(=O)(=O)c3cc([N+](=O)[O-])ccc3Cl)CC2)nc1` gave Beta cell apopt 4, NTR1 agonist 2, Mdm2 MdmX PPI 71*, 697 NFkB inh 2, A1 inh -1, Jurkat NFkB inh 15, Mdm2 MdmX conf 56* and FLuc counter 42*.
O=C(Nc1ccc(OC(F)F)cc1)c1ccccn1 was read as Beta cell apopt -4, NTR1 agonist 0, Mdm2 MdmX PPI -7, 697 NFkB inh 2, A1 inh 2 and Jurkat NFkB inh 2.
`CCC1(c2ccc(F)cc2)NC(=O)N(CC(=O)NC2CCCC(C)C2C)C1=O` (centres undefined) gave Beta cell apopt -2, NTR1 agonist 5, Mdm2 MdmX PPI 17, 697 NFkB inh 24, A1 inh 0 and Jurkat NFkB inh 21.
Screening COc1ccc(NC(=O)C(=O)NCCC2CCCCN2S(=O)(=O)c2ccccc2)cc1 (centres undefined) returned NTR1 agonist 5, Mdm2 MdmX PPI 55*, 697 NFkB inh -59, A1 inh -1, Jurkat NFkB inh 30, Mdm2 MdmX conf 79* and FLuc counter 56*.
Cc1cc(Nc2ccc([N+](=O)[O-])cc2)nc2ccccc12 was read as Beta cell apopt 6, NTR1 agonist 0, Mdm2 MdmX PPI 43, 697 NFkB inh -14, A1 inh 0 and Jurkat NFkB inh -1.
COc1ccc(Cc2nc3ccc(C(=O)N(C)CCn4ccnc4)cc3o2)cc1OC was read as Beta cell apopt 0, NTR1 agonist 1, Mdm2 MdmX PPI -35, 697 NFkB inh -43, A1 inh 0 and Jurkat NFkB inh -31.
Screening Cc1cccc(NC(=O)c2nc[nH]c2C(=O)Nc2ccccc2[N+](=O)[O-])c1 returned Beta cell apopt 9, NTR1 agonist 0, Mdm2 MdmX PPI 51*, 697 NFkB inh -4, A1 inh 0, Jurkat NFkB inh 20 and Mdm2 MdmX conf 30.
`Cc1ccc(C(=O)CC(=O)c2ccccc2)cc1` gave Beta cell apopt 6, NTR1 agonist 3, Mdm2 MdmX PPI -6, 697 NFkB inh -160, A1 inh -6 and Jurkat NFkB inh -133.
CCOc1ccc(CC(=O)Nc2c3c(nn2C(C)(C)C)CS(=O)(=O)C3)cc1 was read as Beta cell apopt 2, NTR1 agonist 1, Mdm2 MdmX PPI -13, 697 NFkB inh 2, A1 inh 0 and Jurkat NFkB inh 3.
`C#CCOCCOCCOCCNc1nc(N2CCN(C(=O)CCCCCCCCCCNC(=O)[C@@H](CCSC)n3cc(CCO)nn3)CC2)nc(N2CCN(C(=O)CCCCCCCCCCNC(=O)[C@H]([C@@H](C)CC)n3cc(CCCCCN)nn3)CC2)n1` gave Beta cell apopt 99*, NTR1 agonist 23, Mdm2 MdmX PPI 92*, 697 NFkB inh -45, A1 inh -1, Jurkat NFkB inh 32 and Mdm2 MdmX conf 31.
For CCc1ccc(O)c(CNCCNCc2cc(CC)ccc2O)c1 the results were Beta cell apopt 23, NTR1 agonist 6, Mdm2 MdmX PPI 72*, 697 NFkB inh -6, A1 inh 1, Jurkat NFkB inh 31 and Mdm2 MdmX conf 37.
